# Screens (PubChem BioAssay)
# This is one part of a sample in which hits are shown more often than they occur.
# GRP78 ERSR act = inducers of ER stress response in human glioma cells; 420,000 compounds, 0.02% hits; U87-MG GRP78 promoter luciferase reporter, 16 h; AID 602332; Potency, µM, inactives show at the highest dose activation, most hits filed as activators; further: series mostly up to about 76 µM; % of control where 0% means no effect; nearly all actives have a fitted effect of over 35% in size
#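 Stably transfected U87-MG human glioma cells carrying a GRP78-based luminescent sensor were seeded at 1000 cells/well, pin-dosed with compounds and incubated 16 h. Luciferase reagent was then added, and end-point luminescence was read after 10 min at room temperature.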
# VDR inh = inhibitors of human vitamin D receptor | VDR-SRC2-3 peptide fluorescence polarization, 2 h | Potency, µM, for inactives: max response, negative = inhibition, actives largely listed as inhibitors | AID 504847 | P11473 | 400,000 compounds, 0.93% hits; further: on the % scale 0 is the no-effect control and ±100 the full control effect
# Target sequence (P11473 whole entry, looked up): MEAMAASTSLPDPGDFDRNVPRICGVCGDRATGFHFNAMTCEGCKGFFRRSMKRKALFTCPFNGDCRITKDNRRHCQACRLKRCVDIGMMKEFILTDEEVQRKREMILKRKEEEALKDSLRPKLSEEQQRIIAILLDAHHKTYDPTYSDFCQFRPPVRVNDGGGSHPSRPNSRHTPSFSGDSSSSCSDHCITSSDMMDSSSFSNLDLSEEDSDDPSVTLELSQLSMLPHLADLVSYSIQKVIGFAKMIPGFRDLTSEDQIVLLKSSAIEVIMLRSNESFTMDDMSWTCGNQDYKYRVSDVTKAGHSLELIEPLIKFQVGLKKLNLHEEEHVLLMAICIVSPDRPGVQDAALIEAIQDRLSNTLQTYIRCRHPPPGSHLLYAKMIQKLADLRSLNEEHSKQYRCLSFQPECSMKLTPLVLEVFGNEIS
#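 Inhibition of the VDR/SRC2-3 peptide interaction is quantified by fluorescence polarization. Compounds (23 nl, pintool) incubate with the reagents for 2 hours at ambient room temperature.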
# G9a inh = G9a (human) methyltransferase inhibition; G9a H3K9 monomethylation, AlphaScreen, 2 h; Q96KQ7; Potency, µM (series often up to 102 µM), for the others: top-dose activity, negative = inhibition, hits mostly inhibitors; 350,000 compounds, 8.8% hits; further: on the % scale 0 is the no-effect control and ±100 the full control effect; nearly all actives have a fitted effect of over 75% in size
# Target sequence (Q96KQ7 913-1193 limits assumed): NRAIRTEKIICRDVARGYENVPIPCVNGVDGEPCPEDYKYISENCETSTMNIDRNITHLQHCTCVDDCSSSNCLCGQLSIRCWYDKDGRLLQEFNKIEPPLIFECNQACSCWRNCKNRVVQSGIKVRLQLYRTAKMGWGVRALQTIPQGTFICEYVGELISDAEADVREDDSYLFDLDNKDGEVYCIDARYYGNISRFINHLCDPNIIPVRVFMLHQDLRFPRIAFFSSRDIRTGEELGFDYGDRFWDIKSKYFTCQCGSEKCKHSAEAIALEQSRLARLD
#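 G9a (20 nM) preincubated 15 min RT with compounds, then 500 nM biotinylated H3K9 peptide and 20 uM SAM added; 2 h RT reaction. Monomethyl-H3K9 product detected by AlphaScreen with anti-H3K9me1 antibody, streptavidin donor and anti-rabbit IgG acceptor beads.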
# ALOX12 inh = inhibitors of human 12S-lipoxygenase ALOX12; purified 12hLO, xylenol orange hydroperoxide absorbance; Potency, µM (doses to about 108 µM), inactives show at the top dose activity change, negative = inhibition, actives largely listed as inhibitors; P18054; 580,000 compounds, 1.1% hits; further: on the % scale 0 is the no-effect control and ±100 the full control effect
#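 Purified human 12hLO at 150 nM in 25 mM Hepes, 0.01% Triton X-100, pH 7.0, preincubated 15 min at room temperature with compound. Reaction started with 40 uM arachidonic acid, 30 min at room temperature. Hydroperoxide measured by Fe-xylenol orange, 573/405 nm absorbance ratio.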
# Sfp PPTase inh = inhibitors of Bacillus subtilis Sfp phosphopantetheinyl transferase; Biochemical Sfp PPTase activity, qHTS; AID 1490; 310,000 compounds, 3.5% hits; Potency, µM, for inactives: largest response in the series, negative = inhibition, most hits filed as inhibitors;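 further: the enzyme is Sfp with the accession as filed and its product quenches rhodamine fluorescence; 0% = enzyme reaction without inhibitor and -100% = no enzyme wells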
#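 Buffer: 50 mM Hepes-Na pH 7.6, 10 mM MgCl2, 0.01% Nonidet P-40, 0.01% BSA. Enzyme 15 nM, pre-exposed to compound 15 min; substrates then added and fluorescence change tracked over 30 min.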
# * marks the source's active call; other numbers are inactive results; ? = inconclusive; · = no result given; ! = a repeat was not active; [ ] = dose if it differs, or a comment. The call rests on the fitted dose curve; in most records, active means well fitted curve in the direction sought with a large enough effect; inconclusive means small, poorly fitted or top-dose-only effect, or another doubt; inactive means no such curve, though single readings can be large; an effect the other way counts as inactive or inconclusive. Potency means the concentration at half of the fitted maximal effect.
SMILES,GRP78 ERSR act,VDR inh,G9a inh,ALOX12 inh,Sfp PPTase inh
Cc1cc(Cn2nnnc2-c2ccncc2)cc(C)c1O,-8%,4%,35µM*,-11%,11%
Cc1ccc2oc(=O)c(/C=C(\O)c3cccs3)nc2c1,-1%,-4%,?,-14%,-9%
CCNc1ccc(Br)cc(C(=O)/C=C/c2c(Cl)cccc2Cl)c1=O,-15%,?,4µM*,·,16µM*
CC(=C\c1ccco1)/C=C1/SC(=S)N(CC(=O)O)C1=O,4%,6%,40µM*,?,28µM*
O=C(Nc1ccc(Cl)cc1)c1nc2ccccc2nc1N1CCOCC1,·,·,·,-1%,·
COc1ccc(Nc2c(-c3ccc(C)o3)nc3ccccn23)cc1,·,7%,·,·,·
CCCCn1c(N)c(N(CC)C(=O)Cn2c(CC)nc3ccccc32)c(=O)[nH]c1=O,·,·,·,25µM*,·
CCNc1nc(NCC)n2c(SCC(=O)Nc3ccc(Br)cc3F)nnc2n1,-4%,71µM*,7.1µM*,?,·
COc1ccc(Cl)cc1NC(=O)c1c(NCc2cccs2)sc2c1CCCC2,0%,4%,1.4µM*,?,·
Cc1nc2ncnn2c(N2CCOCC2)c1Cc1ccccc1,·,·,·,-1%,·
CCCCOC(=O)C(C)Oc1ccc2c(=O)c(Oc3ccc(C(C)(C)C)cc3)coc2c1 (stereo not drawn),·,·,·,-11%,·
O=C(COCc1cc(-c2ccc(F)cc2)on1)Nc1cccc(O)c1,·,·,·,-24%,·
CC(/C=N/NC(=O)CSc1nnc(SCc2ccccc2)s1)=C\c1ccco1,-4%,18%,11µM*,-15%,?
COc1ccc(NC(=O)Cn2ccc3cc(Cl)ccc32)cc1,·,·,·,2%,·
Cc1ccc(S(=O)(=O)Cn2nnnc2CN2CCCC3(CCCCC3)C2)cc1,-3%,-17%,25µM*,?,3%
CN(C)CCOC(=O)c1ccc2[nH]c3c(c2c1)CSCC3,0%,-4%,28µM*,?,2%
CC(C)NCC(O)COc1cccc2ccccc12 (stereo not drawn),-5%,0%,3.2µM*!,0%,-3%
COc1ccc(-c2cc(-c3cnn(C)c3)cn3cncc23)cc1,·,·,·,2%[176 µM],·
CCCC(c1nnnn1C(C)(C)C)N1CCN(Cc2ccccc2OC)CC1 (stereo not drawn),-5%,8%,-28%[12.7 µM],?,56µM*
CN1/C(=C\C(=O)CSc2cccc[n+]2[O-])C(C)(C)c2ccccc21,-3%,12%,10µM*,-24%,16µM*
COc1cc(NC(=S)N2CCN(CCO)CC2)c(OC)cc1Cl,-3%,-15%,0%,1%,-6%
COc1ccc(NC(=O)Nc2cccc(-c3ccc(N4CCOCC4)nn3)c2)cc1F,·,·,·,10%,·
CC(C)c1ccc(/C=C/C(=O)NCCC2=CCCCC2)cc1,-2%,0%,?,40µM*,-5%
COc1ccc(-n2[nH]c(-c3ccc(OC)c(OC)c3)cc2=O)cc1,·,·,·,1%,·
Cc1ccc(S(=O)(=O)NCC(=O)N/N=C/c2ccc(Cl)cc2)cc1,-3%,-15%,54%[59 µM],?,-2%
SMILES,GRP78 ERSR act,VDR inh,G9a inh,ALOX12 inh,Sfp PPTase inh
Cc1ccc(C(=O)CSC2=C(C#N)C(c3ccco3)C3=C(CCCC3=O)N2)cc1 (stereo not drawn),-6%,-29%,-6%[59 µM],?,-23%
O=C(Cc1ccc(F)cc1)Nc1ccc(S(=O)(=O)N2CCCC2)cc1,-1%,-16%,50µM*,-14%,·
Cc1ccc(/C=N/NC(=O)C2CC2)o1,·,·,·,3%,·
CC(=Nc1ccccc1)C1=C(O)CSC1=O,5%,-9%,50µM*,3%,?
Cn1c(CCNC(=O)c2ccccc2F)nnc1SCC(=O)N1CCOCC1,·,·,·,2%,·
CCCOc1ccccc1NC(=O)Cc1c[nH]c2ccccc12,·,·,·,-16%,·
Cc1cc(NC(=O)CSc2ccc3nnc(-c4cccc(F)c4)n3n2)no1,-2%,-10%,22µM*,45µM*,-7%
CC(=O)c1ccc(C(C)(C)C)cc1NC(=O)c1ccccc1,·,·,·,3%,·
COc1ccc(N2CCN(c3ncnc4c3cnn4C)CC2)cc1,-2%,-1%,14µM*,-21%,·
COc1ccc(C(=O)/C(=C/c2ccco2)c2nc3ccccc3o2)cc1,·,·,·,14µM*,·
COc1ccc(NC(=O)c2oc3ccccc3c2NC(=O)c2cc3ccccc3o2)c(OC)c1,-2%,-3%,-24%[59 µM],-20%,·
S=C(c1nc2ccccc2[nH]1)N1CCOCC1,-4%,?,1.6µM*,-5%,25µM*
COc1ccc(C2CC(=O)c3cc(-c4nc(-c5cccc(Cl)c5)cs4)c(=O)[nH]c3C2)cc1 (stereo not drawn),-2%,-20%,-7%[59 µM],-2%,·
Cc1onc(-c2ccccc2Cl)c1C(=O)c1ccccc1,1%,8%,·,?,6%
CC(c1cc2ccccc2o1)N(C)S(=O)(=O)c1cccs1 (stereo not drawn),·,·,·,17%,·
Cc1ccc(-c2nc3ccc(NS(=O)(=O)c4ccccc4)cc3[nH]2)o1,10%,12%,?,-26%[57.4 µM],35µM*
COC(=O)C12C3CCC4C5C3C1C5(C(=O)OC)C42 (stereo not drawn),·,·,·,-20%,·
O=C(Nc1nnc2n1CCS2)c1ccc(Br)o1,3%,-6%,1.8µM*,-2%,56µM*
C/C=C/c1ccc(OCC(O)CNCCc2ccc(OC)cc2)c(OC)c1 (stereo not drawn),-5%,14%,7.9µM*,?,79µM*
Cc1ccc(C(=O)CC2(O)C(=O)N(C)c3ccccc32)o1 (stereo not drawn),1%,-3%,50µM*,5%,-2%
COc1ccc(S(=O)(=O)Nc2nc3ccccc3nc2Nc2ccc(C)cc2)cc1,·,·,·,47%,·
COc1cc(/C=C/C(=O)Nc2cc(S(=O)(=O)N3CCOCC3)ccc2N2CCCC2)cc(OC)c1OC,-3%,?,10µM*,0%,28µM*
COc1cccc(-c2cncnc2Nc2ccc(F)cc2)c1,-3%,50µM*,3%[0.501 µM],?,79µM*
CCc1ccc(NC(=O)C2CCN(c3ncnc4c3sc3ncccc34)CC2)cc1,·,·,·,3%,·
COc1ccc(S(=O)(=O)N2CCCCC2)cc1NC(=O)C1CSC2(C)CCC(=O)N12 (stereo not drawn),-1%,1%,·,·,8%
CCOC(=O)c1csc(N/N=C2\CCCc3ccccc32)n1,6%,2%,25µM*,?,79µM*
CCCCN(C(=O)C1CC(=O)N(CCc2ccc(OC)c(OC)c2)C1)c1c(N)n(CCCC)c(=O)[nH]c1=O (stereo not drawn),0%,-10%,16µM*,-18%,·
